Rows were chosen to be rich in hits. Some 4.1% of all compounds tested hit in one or more screens of this group.
hgDAF12 agonist – agonists of H. glycines DAF-12 nuclear receptor. HEK293 GAL4-hgDAF12 UAS-luciferase reporter, agonist luminescence; normalized to butyrate control. activation, % at 6.8 µM. hit rate 1.8% among 370,000. AID 687014;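 active = activation above a cutoff set at the mean of all screened compounds plus 3 SD, cut at about 10% in these data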
DAX1 inh-1 – DAX1 (NR0B1) inhibition, primary screen; hit rate 1.1% among 370,000; inhibition, % at 6.8 µM; HEK293T StAR-luciferase reporter, SF-1/DAX-1 repression relief;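 active = inhibition above the mean over all tested compounds plus 3 SD, cut at about 3.6% in these data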;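 note: higher inhibition means more luminescence from relief of DAX-1 repression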
ssDAF12 agonist – activates DAF-12 receptor from parasite S. stercoralis. HEK293 ssDAF-12/GRIP1 lit1-tk-luc reporter, luminescence; % of 3 µM dafachronic acid response. activation, % at 6.8 µM. hit rate 1% among 370,000. AID 652126;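 active = activation above the mean over all tested compounds plus 3 SD, cut at about 0.9% in these data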
hcDAF-12 act – H. contortus DAF-12 activation, primary screen; HEK293 hcDAF-12 lit1-tk-luc reporter, luminescence; 0% DMSO, 100% Δ7-dafachronic acid; activation, % at 6.8 µM; hit rate 1.4% among 370,000; AID 652067;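 active = activation above the mean of all tested compounds plus 3 SD, cut at about 5.5% in these data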
DAX1 inh-2 – inhibitors of human orphan nuclear receptor DAX1 (NR0B1); inhibition, % at 6.75 µM; hit rate 0.99% among 340,000; HEK293 Gal4-DAX1 luciferase reporter, luminescence;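 active = inhibition above the mean over all tested compounds plus 3 SD, cut at about 4.2% in these data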;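 note: inhibition shows as a rise in luminescence from relieved DAX1 repression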
Target sequence (P51843 207-470 limits assumed): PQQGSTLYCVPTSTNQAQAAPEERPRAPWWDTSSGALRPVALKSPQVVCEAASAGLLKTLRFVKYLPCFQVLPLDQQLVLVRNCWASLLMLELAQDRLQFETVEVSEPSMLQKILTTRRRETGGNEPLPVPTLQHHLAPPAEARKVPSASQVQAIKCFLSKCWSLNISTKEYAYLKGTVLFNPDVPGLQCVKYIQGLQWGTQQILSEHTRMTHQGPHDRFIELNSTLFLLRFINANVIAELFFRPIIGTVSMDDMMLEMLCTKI
LXRb hcDAF ctr – counter-screen for hcDAF-12 agonists: agonists of human LXR-beta. activation, % at 6.8 µM. HEK293 Gal4-LXR tk-luc reporter, luminescence, 24 h; normalized: DMSO 0%, positive control 100%. 3,400 tested, under 10 active. AID 743027. shares compounds with hcDAF-12 act;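 active = mean percent activation of the reporter above a cutoff set as the average over tested compounds plus their standard deviation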
hcDAF12 ag – hcDAF-12 agonism, confirmation assay. HEK293 hcDAF-12 lit1-tk-luc reporter, luminescence; % of Δ7-dafachronic acid response. shares compounds with hcDAF-12 act. activation, % at 6.8 µM. hit rate 61% among 3,400;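 active = mean activation across triplicate tests above the threshold derived from the earlier primary screen, cut at about 5.5% in these data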
A number is an active result; - = inactive; . = no result given.

SMILES	hgDAF12 agonist	DAX1 inh-1	ssDAF12 agonist	hcDAF-12 act	DAX1 inh-2	LXRb hcDAF ctr	hcDAF12 ag
Cc1ccccc1-c1nc2ccccc2[nH]1	-	-	-	-	-	.	.
COc1ccc(CCNC(=O)CCNC(=O)c2ccco2)cc1	-	-	-	6.8	-	-	-
Cc1cc(N)n2ncc(-c3ccc(Cl)cc3)c2n1	-	-	-	6.7	-	-	-
O=C(COC(=O)c1cc([N+](=O)[O-])ccc1Cl)NC1CCCC1	-	-	-	10	-	-	-
Cc1cc(C)c2cc(C(=O)N3CCC(C(=O)c4ccc(F)cc4)CC3)[nH]c2c1	-	-	-	-	-	.	.
O=C(CSc1nc2ccccc2[nH]1)N=Nc1c(O)[nH]c2ccccc12	-	-	-	9.1	-	-	-
Cc1ccc(S(=O)(=O)NCC(=O)N2CCN(c3ccccn3)CC2)s1	-	-	-	-	.	.	.
Cc1cc(C)n(-c2ncnc3sc4c(c23)CCCC4)n1	-	-	-	7.4	-	-	-
O=C1C=C(c2ccc3[nH]ccc3c2)CCC1	-	-	-	-	-	.	.
CC(C)n1c(=N)c(C(=O)NCCc2ccccc2)cc2c(=O)n3ccccc3nc21	-	-	-	-	-	.	.
O=c1cc(N2CCN(c3ccccc3Cl)CC2)[nH]c(=O)n1Cc1ccc(F)cc1	-	-	-	-	-	.	.
COc1ccc(CCNC(=O)c2cc(-c3cccs3)on2)cc1OC	.	.	.	.	-	.	.
Cc1cc(O)ccc1N/C=C(\C#N)c1nc2ccccc2o1	-	-	-	8.8	-	-	-
COc1cc(C(C#N)N2N=C(c3ccccc3)CC2c2ccccc2)ccc1O (stereo unspecified)	12	-	1.4	7.9	-	-	-
C/C(=N/NC(=O)C1CCCC1)c1ccc(NC(=O)C(F)(F)F)cc1	-	-	-	-	-	.	.
COC(=O)[C@H](CC(C)C)N(CCCc1cn(Cc2ccccc2)nn1)S(=O)(=O)c1ccc(F)cc1Br	-	-	-	-	.	.	.
Cc1ccc(NC(=O)C2CCN(C(=O)NC3CCCCC3)CC2)cc1Cl	-	-	-	-	-	.	.
COC(=O)C1CCN(c2nc3ccccc3nc2C(C#N)C(=O)NCCc2ccccc2)CC1 (stereo unspecified)	-	-	-	8.2	-	-	-
Cc1ccc(-n2c(Cc3cccs3)nnc2SCc2ccc(Br)cc2)cc1	-	-	-	-	.	.	.
N#Cc1cccc(NC(=O)OCCCN2CCC3(CCCCC3)C2=O)c1	-	-	-	-	.	.	.
O=C(Nc1ccc2ccccc2c1)C(c1ccccc1F)n1c(=O)c(-c2cc3ccccc3[nH]2)nc2ccccc21 (stereo unspecified)	-	-	-	-	.	.	.
CC1CCC2(CC1)NC(=O)N(CC(=O)NCCc1c[nH]c3ccccc13)C2=O (stereo unspecified)	-	-	-	-	-	.	.
N/C(Cc1cccc2ccccc12)=N\OC(=O)c1ccccc1F	-	-	-	-	-	.	.
COc1ccc(-n2ncc(N(C)n3cccc3)c(Cl)c2=O)cc1	12	3.9	-	6.8	-	-	-
CCOc1ccc(-n2c(SCC(=O)Nc3cccc4ccccc34)nnc2-c2ccccc2)cc1	-	-	-	-	.	.	.
SMILES	hgDAF12 agonist	DAX1 inh-1	ssDAF12 agonist	hcDAF-12 act	DAX1 inh-2	LXRb hcDAF ctr	hcDAF12 ag
O=C(Cc1ccc(O)cc1)NC1CCCCCC1	-	-	-	6.8	-	-	-
O=C(N=Nc1c(O)[nH]c2ccccc12)c1cccs1	21	4.4	1.9	15	-	-	15
Cc1ccc(-c2onc3ccc(Br)cc23)cc1	-	-	-	-	-	.	.
CCC(C)(C)C1CCC2(CC1)NC(=O)N(CC(=O)NCCc1c[nH]c3ccccc13)C2=O (stereo unspecified)	-	-	-	6.8	-	-	-
COC(=O)C1=C(C)N(Cc2ccccc2C(F)(F)F)C(=NCc2ccc(OC)cc2)NC1c1cccc(F)c1 (stereo unspecified)	-	-	-	-	.	.	.
N#CC(c1ccccc1O)N1N=C(c2ccccc2)CC1c1ccccc1 (stereo unspecified)	-	-	1.6	9.2	-	-	7.3
Cc1ccc(C(=O)CSc2nnc(-c3ccccn3)n2-c2ccccc2)cc1	-	-	-	-	.	.	.
CCCn1c2ccccc2c2nc3ccccc3nc21	-	-	-	-	-	.	.
CC(C)(C)c1ccc(C(=O)NCC(=O)OCC(=O)N2CCN(S(=O)(=O)c3ccc(Cl)cc3)CC2)cc1	-	-	-	15	-	-	-
COc1ccc(N=Cc2c(O)[nH]c3ccccc23)cc1	13	4.2	1.1	6.9	-	-	11
CCCNC(=O)N1[C@@H](CO)[C@H](c2ccc(C3=CCCC3)cc2)[C@@H]1CN(CC)S(=O)(=O)c1ccccc1[N+](=O)[O-]	-	-	-	-	.	.	.
COc1ccc(NC(=O)Nc2cccc3c2O[C@H](CN(C)C(=O)Nc2c(C)noc2C)[C@@H](C)CN([C@H](C)CO)C3=O)cc1	-	-	-	7.0	-	-	-
CC(C)CN1C(=O)C[C@]2(C(=O)N(C)c3ccc(NC(=O)C(C)(C)C)cc32)C1c1ccccc1 (stereo partly specified)	-	-	-	-	.	.	.
Cc1cc(C)n(C(=O)c2c([N+](=O)[O-])c(C)nn2C)n1	-	-	-	-	-	.	.
CC(=O)c1ccc(OCc2cc(=O)n3ccsc3n2)cc1	-	-	-	9.8	-	-	-
N#Cc1ccc(NC(=O)OC2CC3CC2[C@H]2CCCCN2[C@H]3Cc2ccccc2)cc1 (stereo partly specified)	-	-	-	-	.	.	.
C#CCOCCOCCOCCNc1nc(N2CCOCC2)nc(N2CCN(C(=O)[C@H](CCC(=O)O)n3cc(C(N)CO)nn3)CC2)n1 (stereo partly specified)	-	.	-	-	.	.	.
Cc1ccc(NC(=O)Nc2ccccc2)cc1[N+](=O)[O-]	-	-	-	7.5	-	-	-
Cc1ccccc1N=Nc1c(O)[nH]c2ccccc12	11	-	2.2	6.6	.	-	16
COC(=O)C1=C(C)N(Cc2ccccc2C(F)(F)F)C(=NCc2ccc3c(c2)OCO3)NC1CCc1ccccc1 (stereo unspecified)	-	-	-	-	.	.	.
N/C(=N\OC(=O)c1ccc2c(c1)OCO2)c1ccc(Cl)cc1	-	-	-	-	-	.	.
CCNC(=S)Nc1ccc(OCc2nc3ccccc3s2)cc1	-	-	1.2	7.8	-	-	8.2
Cc1ccc(NC2=C(Cl)C(=O)c3ccccc3C2=O)cc1	-	-	1.3	7.4	-	-	5.9
COc1ccc(Cl)cc1C(=O)O/N=C(\N)c1ccncc1	-	-	-	-	-	.	.
O=C(Nc1ccc2[nH]ccc2c1)c1ccccc1	12	-	-	9.2	-	-	9.5
